# Laboratory results published in PubChem BioAssay (Tox21).
# Inconclusive results are not listed. A call without a number means that no potency is given here. Active and inactive are the calls of the source. Unless noted, calls come from the whole dose curve.
# What was measured:
# [1] = target: Gonadotropin-releasing hormone receptor (Homo sapiens) (UniProt P30968); assay: Human gonadotropin-releasing hormone receptor (GnRHR) small molecule agonists, calcium flux assay in GnRHR-HEK293 cells (AID 1920063); conditions: calcium flux fluorescence, agonist mode; series mostly up to 57.6 µM; note: nearly all actives have a fitted effect of over 35% in size
# Sequence of Gonadotropin-releasing hormone receptor (Homo sapiens) (P30968 whole entry, looked up): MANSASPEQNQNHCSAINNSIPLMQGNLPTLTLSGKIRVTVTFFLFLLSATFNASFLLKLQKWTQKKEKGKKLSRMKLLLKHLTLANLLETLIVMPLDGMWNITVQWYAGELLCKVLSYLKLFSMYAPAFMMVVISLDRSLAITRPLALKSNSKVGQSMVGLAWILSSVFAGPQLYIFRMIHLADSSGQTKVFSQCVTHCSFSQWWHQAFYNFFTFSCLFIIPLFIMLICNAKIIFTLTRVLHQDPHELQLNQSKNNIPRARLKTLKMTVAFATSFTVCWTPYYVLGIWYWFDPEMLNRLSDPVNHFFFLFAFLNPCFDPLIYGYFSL
# Outline: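 HEK293 cells stably expressing human GnRHR were plated 18 h at 37 °C, loaded with calcium dye 1 h at 37 °C, then given compound in agonist mode; fluorescence (Ex/Em 480/540) read kinetically for 3 min at 1 s intervals.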
# [2] = target: KiSS-1 receptor (Homo sapiens) (UniProt Q969F8); assay: Human kisspeptin (KISS1R) small molecule agonists, calcium flux assay in KISS1R-HEK293 cells (AID 1920064; active = well fitted activation curve with a large enough effect in the repeat runs); conditions: KISS1R-HEK293, calcium flux fluorescence, agonist; series mostly up to 76.8 µM
# Sequence of KiSS-1 receptor (Homo sapiens) (Q969F8 whole entry, looked up): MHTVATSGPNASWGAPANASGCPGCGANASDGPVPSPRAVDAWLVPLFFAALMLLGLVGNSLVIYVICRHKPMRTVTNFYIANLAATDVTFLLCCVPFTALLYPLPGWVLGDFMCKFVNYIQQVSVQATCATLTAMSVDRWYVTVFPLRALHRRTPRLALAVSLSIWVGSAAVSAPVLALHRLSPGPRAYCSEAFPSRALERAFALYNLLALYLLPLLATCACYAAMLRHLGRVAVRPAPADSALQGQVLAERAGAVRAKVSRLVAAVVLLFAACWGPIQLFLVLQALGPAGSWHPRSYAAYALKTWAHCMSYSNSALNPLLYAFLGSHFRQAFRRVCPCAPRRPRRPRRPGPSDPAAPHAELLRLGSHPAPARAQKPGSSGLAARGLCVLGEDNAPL
# Outline: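 HEK293 cells stably expressing human KISS1R were plated 18 h at 37 °C, loaded with calcium dye for 1 h at 37 °C, then given compound by pin tool. Fluorescence (Ex/Em 480/540) was read kinetically for 3 min.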
# [3] = G protein-coupled receptor (GPCR) small molecule agonists, calcium flux assay: HEK293 wild type cell line counter screen (AID 1920065); conditions: HEK293 WT calcium flux, fluorescence, agonist mode; series mostly up to 57.6 µM
# Outline: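 Cells were plated and cultured 18 h at 37 C/5% CO2, then loaded with calcium dye for 1 h at 37 C. Compounds in DMSO were pin-transferred in agonist mode, and fluorescence (Ex/Em 480/540) was read kinetically for 3 min at 1 s intervals.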
# [4] = p53 small molecule agonists, cell-based qHTS assay with rat liver microsomes (AID 1963578); conditions: HCT-116 p53RE-bla, beta-lactamase ratio, 16 h; series mostly up to 66 µM
# Outline: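 Each plate received p53RE-bla cells, then compound, then rat liver microsomes and NADPH (both 0.5 mg/mL final). Plates were held 16 h at 37 C, and beta-lactamase activity was detected with LiveBLAzer over 2 h.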
# [5] = p53 small molecule agonists, cell-based qHTS assay (AID 1963582; active = well fitted activation curve with a large enough effect in the signal ratio in the repeat runs, not every such curve was filed as active; the % refers to the signal ratio); conditions: HCT-116 p53RE-bla reporter, beta-lactamase FRET ratio, 16 h; series mostly up to 66 µM
# Outline: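 p53RE-bla beta-lactamase reporter cells rested 5 h at 37 C/5% CO2, then received compounds in DMSO by pin transfer and were incubated 16 h at 37 C. LiveBLAzer B/G FRET substrate was loaded for 2 h at room temperature before fluorescence reading.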
# [6] = target: 5-hydroxytryptamine receptor 2A (Homo sapiens) (UniProt P28223); assay: 5-hydroxytryptamine receptor 2A (HTR2A) small molecule antagonists, cell-based qHTS assay (AID 1963586); conditions: HTR2A-CHO cells, DOI-induced calcium flux, fluorescence; series mostly up to 61.5 µM; note: nearly all actives have a fitted effect of over 45% in size; note: potency is the fitted concentration of half-maximal effect
# Sequence of 5-hydroxytryptamine receptor 2A (Homo sapiens) (P28223 whole entry, looked up): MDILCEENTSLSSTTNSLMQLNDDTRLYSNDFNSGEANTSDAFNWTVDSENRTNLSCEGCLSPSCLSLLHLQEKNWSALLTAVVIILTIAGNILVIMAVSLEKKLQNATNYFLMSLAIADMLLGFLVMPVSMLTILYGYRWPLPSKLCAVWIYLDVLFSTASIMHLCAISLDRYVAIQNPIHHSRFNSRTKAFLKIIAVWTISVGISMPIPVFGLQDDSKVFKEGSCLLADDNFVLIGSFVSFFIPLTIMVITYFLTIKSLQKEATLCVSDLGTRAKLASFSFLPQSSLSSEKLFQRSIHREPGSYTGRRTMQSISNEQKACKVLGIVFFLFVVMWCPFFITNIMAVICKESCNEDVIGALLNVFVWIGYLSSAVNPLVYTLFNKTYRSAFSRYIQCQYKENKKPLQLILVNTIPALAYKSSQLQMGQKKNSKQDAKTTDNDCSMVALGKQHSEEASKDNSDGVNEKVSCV
# Outline: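 Antagonist-mode intracellular calcium assay: DOI (4 nM) added after 5 min compound pre-incubation at room temperature to dye-loaded HTR2A-CHO cells. Fluorescence followed for 3 min, sampled every second.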
# [7] = target: Muscarinic acetylcholine receptor M1 (Homo sapiens) (UniProt P11229); assay: Cholinergic receptor muscarinic 1 (CHRM1) small molecule antagonists, cell-based qHTS assay (AID 1963588); conditions: CHRM1-CHO antagonist mode, calcium flux fluorescence; series mostly up to 61.5 µM; note: nearly all actives have a fitted effect of over 40% in size; note: potency is the fitted concentration of half-maximal effect
# Sequence of Muscarinic acetylcholine receptor M1 (Homo sapiens) (P11229 whole entry, looked up): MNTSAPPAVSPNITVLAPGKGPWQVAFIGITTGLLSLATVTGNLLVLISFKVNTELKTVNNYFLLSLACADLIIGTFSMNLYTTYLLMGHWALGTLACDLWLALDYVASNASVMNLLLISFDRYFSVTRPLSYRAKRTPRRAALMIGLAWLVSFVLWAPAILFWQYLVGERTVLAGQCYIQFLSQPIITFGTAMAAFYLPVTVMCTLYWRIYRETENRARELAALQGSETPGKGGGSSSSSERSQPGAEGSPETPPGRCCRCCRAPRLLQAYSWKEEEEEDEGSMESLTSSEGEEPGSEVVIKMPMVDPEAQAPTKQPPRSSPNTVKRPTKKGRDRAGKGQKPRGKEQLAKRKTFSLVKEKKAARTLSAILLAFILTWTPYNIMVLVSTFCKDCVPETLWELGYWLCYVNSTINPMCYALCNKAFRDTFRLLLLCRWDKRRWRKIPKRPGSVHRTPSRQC
# Outline: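 CHRM1-CHO calcium-flux assay, antagonist mode. Cells were seeded 18 h, dye-loaded 1 h at 37 C and given compound for 5 min at RT, then acetylcholine was added at 50nM. FDSS fluorescence was read 3 min; 15 concentrations, three runs.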
# [8] = target: Muscarinic acetylcholine receptor M1 (Homo sapiens) (UniProt P11229); assay: Cholinergic receptor muscarinic 1 (CHRM1) small molecule agonists, cell-based qHTS assay (AID 1963589); conditions: CHRM1-CHO cells, agonist mode, calcium flux fluorescence; series mostly up to 76.8 µM; note: nearly all actives have a fitted effect of over 35% in size
# Outline: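 CHO cells stably expressing human CHRM1, seeded 18 h at 37 C/5% CO2, dye-loaded 1 h at 37 C, then given compound in agonist mode; intracellular calcium fluorescence read kinetically at 1 s intervals. Fifteen concentrations, three independent runs.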
# [9] = cAMP Responsive Elements (CRE) small molecule agonists, cell-based qHTS assay (AID 1963590); conditions: CRE-bla HEK293T, beta-lactamase FRET ratio, 3 h; series mostly up to 92.4 µM; note: potency is the fitted concentration of half-maximal effect
# Outline: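 CRE-bla HEK 293T cells in DMEM with 10% dialyzed FBS, NEAA, pyruvate and 25 mM HEPES were plated 18 h at 37 C/5% CO2, then exposed to compounds in DMSO for 3 h before LiveBLAzer B/G FRET substrate addition.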
# [10] = cAMP Responsive Elements (CRE) small molecule antagonists, cell-based qHTS assay (AID 1963591; active = well fitted inhibition curve with a large enough effect in the signal ratio in the repeat runs, not every such curve was filed as active; the % refers to the signal ratio); conditions: CRE-bla HEK293T, beta-lactamase FRET ratio; series mostly up to 92.4 µM
# Outline: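 CRE-bla HEK293T cells were plated 18 h at 37 °C/5% CO2, pinned with compound in DMSO, then stimulated with NKH477 at 0.25 uM final for 3 h. LiveBLAzer B/G FRET substrate was added and plates incubated 2 h at room temperature.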
# [11] = target: Beta-2 adrenergic receptor (Homo sapiens) (UniProt P07550); assay: Adrenergic beta2 receptor (ADRB2) small molecule antagonists, cell-based qHTS assay (AID 1963592); conditions: CHO-ADRB2 cells, isoproterenol-stimulated cAMP HTRF ratio, 0.5 h; series mostly up to 92.4 µM; note: nearly all actives have a fitted effect of over 50% in size; note: potency is the fitted concentration of half-maximal effect
# Sequence of Beta-2 adrenergic receptor (Homo sapiens) (P07550 whole entry, looked up): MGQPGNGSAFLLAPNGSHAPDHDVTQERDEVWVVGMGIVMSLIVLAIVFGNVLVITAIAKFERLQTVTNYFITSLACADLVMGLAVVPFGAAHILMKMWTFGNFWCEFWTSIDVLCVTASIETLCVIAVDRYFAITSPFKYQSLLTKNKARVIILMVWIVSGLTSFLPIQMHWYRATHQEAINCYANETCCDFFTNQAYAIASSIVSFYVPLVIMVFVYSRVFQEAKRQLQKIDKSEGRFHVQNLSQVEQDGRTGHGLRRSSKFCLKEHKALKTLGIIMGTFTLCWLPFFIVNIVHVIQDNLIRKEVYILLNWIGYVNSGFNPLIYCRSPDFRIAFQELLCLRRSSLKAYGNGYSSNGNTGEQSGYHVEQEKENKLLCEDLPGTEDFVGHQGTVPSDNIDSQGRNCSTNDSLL
# Outline: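 Cells (CHO, stable ADRB2 overexpression) incubated 18-20hr at 37C; compounds added from DMSO; agonist mix (1nM isoproterenol, 100uM IBMX, 25uM Ro-20-1724) added; 0.5hr RT; d2-cAMP and anti-cAMP-cryptate added; 1hr RT; 665/615 nm read.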
# [12] = target: Beta-2 adrenergic receptor (Homo sapiens) (UniProt P07550); assay: Adrenergic beta2 receptor (ADRB2) small molecule agonists, cell-based qHTS assay (AID 1963593); conditions: CHO-ADRB2 cells, cAMP HTRF, 30 min; series mostly up to 92.4 µM;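 note: CHO cells stably overexpressing human ADRB2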
# Outline: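 CHO cells stably over-expressing ADRB2 were plated overnight at 37C, then dosed with compounds plus a stimulation mix containing 100uM IBMX and 25uM Ro-20-1724 for 0.5hr at room temperature. cAMP was measured by HTRF competition, 1hr.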
# [13] = target: D(2) dopamine receptor (Homo sapiens) (UniProt P14416); assay: Dopamine D2 receptor (DRD2) small molecule agonists, cell-based qHTS assay (AID 1963594); conditions: HEK293-DRD2 cAMP HTRF, agonist mode, 30 min; series mostly up to 92.4 µM; note: nearly all actives have a fitted effect of over 35% in size; note: potency is the fitted concentration of half-maximal effect
# Sequence of D(2) dopamine receptor (Homo sapiens) (P14416 whole entry, looked up): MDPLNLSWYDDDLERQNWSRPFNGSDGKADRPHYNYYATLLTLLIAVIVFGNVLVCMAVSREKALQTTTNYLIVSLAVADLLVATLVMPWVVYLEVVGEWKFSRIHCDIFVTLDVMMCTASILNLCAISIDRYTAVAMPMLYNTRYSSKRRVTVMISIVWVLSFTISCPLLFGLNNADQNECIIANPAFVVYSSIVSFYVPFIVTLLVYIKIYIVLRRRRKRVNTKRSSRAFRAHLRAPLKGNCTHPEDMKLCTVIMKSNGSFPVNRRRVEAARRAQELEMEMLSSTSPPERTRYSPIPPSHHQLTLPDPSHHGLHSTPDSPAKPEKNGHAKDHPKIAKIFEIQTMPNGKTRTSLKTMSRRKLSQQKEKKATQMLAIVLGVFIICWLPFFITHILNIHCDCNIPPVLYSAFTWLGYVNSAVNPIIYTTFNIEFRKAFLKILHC
# Outline: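 HEK293 cells stably expressing human DRD2, pre-treated with PDE inhibitor Ro20-1724 (0.1 mM final) and compound 10 min at room temperature, then stimulated with NKH477 (200nM […]) for 30 min. cAMP read by HTRF (665/620 nm).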
# [14] = target: D(2) dopamine receptor (Homo sapiens) (UniProt P14416); assay: Dopamine D2 receptor (DRD2) small molecule antagonists, cell-based qHTS assay (AID 1963595; active = well fitted inhibition curve with a large enough effect in the signal ratio in the repeat runs, with a control signal flat; the % refers to the signal ratio; note: potency is the fitted concentration of half-maximal effect); conditions: HEK293-DRD2 cAMP HTRF antagonist mode; series mostly up to 92.4 µM
# Outline: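 HEK293 cells stably expressing DRD2 were preincubated with 0.1 mM Ro20-1724, then with compound for 10 min at room temperature. Cells were stimulated with 200 nM NKH477 plus 12 nM quinpirole for 30 min, and cAMP was read by HTRF.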
# [15] = p53 small molecule agonists, cell-based qHTS assay with human liver microsomes (AID 1963577); conditions: HCT-116 p53RE-bla with human liver microsomes, ratio, 16 h; series mostly up to 66 µM;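 note: p53 response element beta-lactamase reporter cells with liver microsomes plus NADPH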
# Outline: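 Metabolically competent format: test substances, human liver microsomes and NADPH (both 0.5 mg/mL final) incubated with p53RE-bla cells 16 h at 37 C. Beta-lactamase reporter signal then quantified by fluorescence.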
# [16] = p53 small molecule agonists, cell-based qHTS assay with human liver microsomes: qHTS cell viability counter screen (AID 1963579); conditions: p53RE-bla HCT-116 viability, ATP luminescence, 16 h, HLM; series mostly up to 66 µM; note: nearly all actives have a fitted effect of over 45% in size; note: potency is the fitted concentration of half-maximal effect
# Outline: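 Tox21 library compounds, delivered from DMSO stocks, were tested on p53RE-bla cells together with 0.5 mg/mL human liver microsomes and 0.5 mg/mL NADPH (final) over 16 h at 37 C; CellTiter-Glo luminescence served as the cytotoxicity measure.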
# [17] = p53 small molecule agonists, cell-based qHTS assay with rat liver microsomes: qHTS cell viability counter screen (AID 1963580); conditions: p53RE-bla HCT-116 + rat microsomes, ATP viability, 16 h; series mostly up to 66 µM; note: nearly all actives have a fitted effect of over 45% in size
# Outline: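 p53RE-bla HCT-116 cells were exposed 16 h at 37 C to compounds with rat liver microsomes (0.5 mg/mL) and NADPH (0.5 mg/mL). Viability was measured in the same wells as ATP content by CellTiter-Glo luminescence.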
# [18] = p53 small molecule agonists, cell-based qHTS assay: qHTS cell viability counter screen (AID 1963581); conditions: p53RE-bla HCT-116 viability, ATP luminescence, 16 h; series mostly up to 66 µM; note: nearly all actives have a fitted effect of over 45% in size
# Outline: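 p53RE-bla HCT-116 cells were exposed to compounds for 16 h at 37 C; after the beta-lactamase FRET read in the same wells, CellTiter-Glo was added and luminescence (intracellular ATP) read after 30 min at room temperature.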
# [19] = target: 5-hydroxytryptamine receptor 2A (Homo sapiens) (UniProt P28223); assay: 5-hydroxytryptamine receptor 2A (HTR2A) small molecule agonists, cell-based qHTS assay (AID 1963587); conditions: HTR2A-CHO cells, calcium flux fluorescence, agonist mode; series mostly up to 76.8 µM; note: nearly all actives have a fitted effect of over 30% in size
# Outline: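 CHO cells stably expressing human HTR2A, plated 18 h, loaded with calcium dye 1 h at 37 C. Agonist mode: compounds added and intracellular calcium fluorescence recorded kinetically for 2 min at 1 sec intervals.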
Structure (SMILES),Potency [1],Potency [2],Potency [3],Potency [4],Potency [5],Potency [6],Potency [7],Potency [8],Potency [9],Potency [10],Potency [11],Potency [12],Potency [13],Potency [14],Potency [15],Potency [16],Potency [17],Potency [18],Potency [19]
Cc1ccc(O)c([C@H](CCN(C(C)C)C(C)C)c2ccccc2)c1,inactive,inactive,inactive,inactive,inactive,inactive,0.0326 µM (active),inactive,inactive,inactive,inactive,inactive,inactive,inactive,,,,,
Cc1ccc(Cl)cc1N,inactive,inactive,inactive,,inactive,inactive,inactive,inactive,inactive,inactive,inactive,,inactive,inactive,inactive,inactive,inactive,inactive,inactive
Cc1ccc(N=Nc2c(O)c(C(=O)O)cc3ccccc23)c(S(=O)(=O)O)c1,inactive,inactive,inactive,inactive,,inactive,inactive,inactive,,inactive,inactive,inactive,inactive,inactive,,inactive,inactive,inactive,inactive
C#C[C@]1(O)CC[C@H]2[C@@H]3[C@H](C)CC4=C(CCC(=O)C4)[C@H]3CC[C@@]21C,inactive,inactive,inactive,inactive,inactive,,,,,,23.7 µM (active),,,inactive,,inactive,inactive,,
O=C(OCC(O)CO)c1ccccc1Nc1ccnc2cc(Cl)ccc12 (stereo not drawn),inactive,inactive,inactive,,,inactive,,inactive,,,inactive,inactive,inactive,inactive,,,inactive,inactive,inactive
CCCCCCCCC(=O)OCC(C)OC(=O)CCCCCCCC (stereo not drawn),inactive,inactive,inactive,,,inactive,inactive,inactive,inactive,,inactive,,inactive,inactive,,inactive,inactive,inactive,inactive
CO[C@]1(NC(=O)CSC(F)F)C(=O)N2C(C(=O)O)=C(CSc3nnnn3CCO)CO[C@H]21,inactive,inactive,inactive,inactive,inactive,inactive,inactive,inactive,inactive,,inactive,inactive,inactive,inactive,,inactive,inactive,inactive,inactive
CCCCCCCCCO,inactive,inactive,inactive,,inactive,,inactive,inactive,inactive,inactive,inactive,inactive,43.3 µM (active),inactive,,,,inactive,inactive
Cc1c[nH]c(=O)[nH]c1=O,inactive,inactive,inactive,,inactive,inactive,inactive,inactive,inactive,inactive,inactive,inactive,inactive,inactive,inactive,inactive,inactive,inactive,inactive
CN1CCN(CCCN2c3ccccc3Sc3ccc(S(=O)(=O)N(C)C)cc32)CC1,inactive,inactive,inactive,inactive,inactive,,5.16 µM (active),,,,,,inactive,0.0473 µM (active),,inactive,inactive,inactive,inactive
CN1CCN(C2=Nc3cc(Cl)ccc3Nc3ccccc32)CC1,inactive,inactive,inactive,,,,,,,,,,,,,,,inactive,
O=C1N=C(O)CN1/N=C/c1ccc(-c2ccc([N+](=O)[O-])cc2)o1,inactive,inactive,inactive,,,inactive,inactive,inactive,,,,,inactive,inactive,,inactive,inactive,inactive,inactive
Nc1nc2ccc([N+](=O)[O-])cc2s1,inactive,inactive,inactive,,,3.75 µM (active),,inactive,,,inactive,,,,,28.9 µM (active),,inactive,inactive
Cc1cc(NC(=O)C(=O)O)cc(C)c1Oc1ccc(O)c2c1CCC2,inactive,inactive,inactive,inactive,,inactive,inactive,inactive,inactive,,inactive,inactive,,inactive,,inactive,inactive,inactive,
Cc1nc(Nc2ncc(C(=O)Nc3c(C)cccc3Cl)s2)cc(N2CCN(CCO)CC2)n1,inactive,inactive,inactive,inactive,inactive,inactive,inactive,inactive,0.841 µM (active),inactive,inactive,inactive,,inactive,inactive,,inactive,,inactive
